# Screening results deposited in PubChem BioAssay by National Center for Advancing Translational Sciences (NCATS).
# The list is not random: actives were taken first. Their share in the collection is about 17%.
# TDP1 cell noCPT – qHTS for Inhibitors of human tyrosyl-DNA phosphodiesterase 1 (TDP1): qHTS in cells in absence of CPT; Potency, µM (series often up to 46.2 µM), for the others: at the top dose activity change, negative = growth inhibition, most hits filed as inhibitors; hit rate 15% among 420,000; DT40 Tdp1-/- hTDP1 cells, no CPT, ATP luminescence, 48 h; note: % is set by controls: 0 for no effect and ±100 for the full control effect; nearly all actives have a fitted effect of over 55% in size
#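 Chicken DT40 Tdp1-/- cells stably complemented with human TDP1 were seeded at 400 cells/well with DMSO in place of 20 nM camptothecin. After compound pinning, cells grew at least 48 hr at 37 °C; viability read by CellTiter-Glo luminescence.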
# TDP1 inh – qHTS Assay for Inhibitors of Tyrosyl-DNA Phosphodiesterase (TDP1); hit rate 0.28% among 350,000; recombinant TDP1, AlphaScreen DNA substrate cleavage; Tyrosyl-DNA phosphodiesterase 1 (Homo sapiens), Q9NUW8; AID 485290, 2010; Potency, µM (titrated, usually from 130 µM), for the others: at the top dose activity change, negative = inhibition, hits mostly inhibitors; note: % is set by controls: 0 for no effect and ±100 for the full control effect; nearly all actives have a fitted effect of over 40% in size
# Target sequence (Q9NUW8 whole entry, looked up): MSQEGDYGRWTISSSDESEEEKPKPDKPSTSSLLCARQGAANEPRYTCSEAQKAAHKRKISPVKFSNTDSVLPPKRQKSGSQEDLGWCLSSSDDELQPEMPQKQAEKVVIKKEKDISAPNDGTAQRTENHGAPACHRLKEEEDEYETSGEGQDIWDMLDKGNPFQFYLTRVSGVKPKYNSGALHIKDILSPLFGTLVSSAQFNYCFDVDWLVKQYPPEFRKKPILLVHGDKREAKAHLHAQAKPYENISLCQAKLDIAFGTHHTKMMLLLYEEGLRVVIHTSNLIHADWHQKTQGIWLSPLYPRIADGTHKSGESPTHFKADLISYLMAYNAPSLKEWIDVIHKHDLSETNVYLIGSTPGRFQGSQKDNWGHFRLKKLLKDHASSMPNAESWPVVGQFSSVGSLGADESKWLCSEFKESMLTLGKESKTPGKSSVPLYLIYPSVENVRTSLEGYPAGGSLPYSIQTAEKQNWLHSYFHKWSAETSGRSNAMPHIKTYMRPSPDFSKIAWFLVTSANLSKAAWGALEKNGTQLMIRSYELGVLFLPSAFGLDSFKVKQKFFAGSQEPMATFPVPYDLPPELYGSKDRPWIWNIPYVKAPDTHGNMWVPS
#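 Compounds were preincubated with Tdp1 (1 nM final) for 15 min at room temperature before substrate (15 nM final) started a 5 min reaction; beads (10 ug/ml final) were then added for 10 min before AlphaScreen detection.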
# TDP1 cell CPT – qHTS for Inhibitors of human tyrosyl-DNA phosphodiesterase 1 (TDP1): qHTS in cells in presence of CPT. AID 686979, 2013. hit rate 12% among 420,000. chicken DT40 Tdp1-/-;hTDP1 cells + 20 nM CPT, ATP luminescence, 48 h. Potency, µM (series often up to 46.2 µM), without a hit: top-dose activity change, negative = growth inhibition, most hits filed as inhibitors; note: % is set by controls: 0 for no effect and ±100 for the full control effect; nearly all actives have a fitted effect of over 55% in size
#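 Cell growth measured by CellTiter-Glo luminescence after a minimum 48 h, 37 C compound exposure with 20 nM CPT in Tdp1-knockout DT40 cells stably expressing hTDP1, seeded 400/well; qHTS titration format.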
# ClpP mod – qHTS Assay for Activators of ClpP. hit rate 1.9% among 340,000. Potency, µM (series often up to 57.5 µM), for inactives: at the highest dose activity change, negative = active. AID 651965, 2013. purified B. subtilis ClpP, FRET peptide cleavage, 20 min. ATP-dependent Clp protease proteolytic subunit (Bacillus subtilis (strain 168)), P80244; active = well fitted falling curve with a large enough effect; inconclusive = small, poorly fitted or top-dose-only effect; inactive = no such curve, though single readings can be large or run the other way; note: the source files actives as falling curves though it sought activators and does not explain the sign; nearly all actives have a fitted effect of over 65% in size
#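 ClpP 10 microg/mL final, pH 8 Tris/KCl buffer with BSA, glycerol, Tween-20; compound pinned in; FRET-FV substrate; RT 20 min; Ex320/Em430; ΔFRET vs ADEP 5.8 microM, DMSO, no enzyme.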
# Active calls of the source: *; ? = inconclusive; . = not tested or not shown; ! = repeats disagree. Unless noted, calls come from the whole dose curve; as a rule, active = well fitted curve in the direction sought with a large enough effect; inconclusive = small, poorly fitted or top-dose-only effect, or another doubt; inactive = no such curve, though single readings can be large; an effect the other way counts as inactive or inconclusive. Potency is the fitted concentration of half-maximal effect.
SMILES,TDP1 cell noCPT,TDP1 inh,TDP1 cell CPT,ClpP mod
COc1cc(-c2coc3c(C(=O)NCc4ccc(OC)c(OC)c4)cccc23)ccc1O,4.61µM*,.,5.8µM*,2.2%
O=S(=O)(c1ccccc1)[C@@]1(c2ccc(Br)cc2)C[C@@H]2ON=C(c3cccc(Br)c3)[C@@H]2C1,18.4µM*,-2.5%,?,-0.3%
CC1(C(=O)Nc2ccccc2)CCN1C(=O)Cc1ccc(-c2ccccc2)cc1 (stereo not drawn),18.4µM*,.,23.1µM*,-0.1%
COc1ccccc1C(CNC(=O)c1cccc(S(=O)(=O)NCc2ccccc2)c1)N(C)C (stereo not drawn),-6.1%,1.8%,?,-13.7%
Cc1nn(-c2ccccc2)c(N2CCCC2)c1/C=N/NC(=O)c1cc(-c2ccccc2)nc2ccccc12,?,-2.7%,?,-1.8%
Cc1ccc(S(=O)(=O)N2CCOCC2)cc1C(=O)Nc1nc2ccccc2[nH]1,?,5.6%,-14.9%,0.3%
CCOCCCn1c(=N)c(C(N)=S)cc2c(=O)n3cccc(C)c3nc21,?,4.6%,?,28.2µM*
CC1(C)CN(Cc2ccccc2)C(=O)[C@H]1CC(=O)Nc1ccc(Br)cc1,13µM*,.,?,-3.2%
CCS(=O)(=O)N1CCN(c2ccc(C(=O)NC34CC5CC(CC(C5)C3)C4)cc2[N+](=O)[O-])CC1,7.31µM*,-0.6%,11.6µM*,-2.4%
CCOc1cc(/C=N/NC(=O)CN2CCOCC2)ccc1OCc1ccccc1,?,2.7%,-17.7%,-23.8%
COc1cc(NCc2ccccc2O)c2ncccc2c1,?,6.8%,-6.4%,.
COc1cccc(CNC(=O)CCCCCNC(=O)N2CCn3c2nc2ccccc23)c1,-27.5%,2.3%,16.4µM*,-1.2%
O=C(NCc1ccc(Cl)cc1)c1ccc(-c2ccc(F)c(F)c2)c2ccoc12,?,.,?,4.4%
Cc1cc(C(=O)O)ccc1-c1ccc(/C=C2\SC(=O)N(CC(=O)Nc3ccc4c(c3)OCO4)C2=O)o1,.,8.91µM*,.,.
Cc1ccc(C)c(N2CCN(CCCNC(=O)c3cnn(-c4ccccc4)c3C3CCN(C(=O)OC(C)(C)C)CC3)CC2)c1,4.61µM*,2.1%,6.51µM*,-1.0%
COc1ccc(CC(=O)Nc2cc(S(=O)(=O)N3CCOCC3)ccc2N2CCOCC2)cc1OC,-12.4%,.,1.9%,-0.2%
COC(=O)c1cc(-c2c(-c3ccc4c(c3)OCO4)noc2-c2ccsc2)cc([N+](=O)[O-])c1,-11.0%,.,?,-1.0%
Cc1ccc(C)c(C(=O)COC(=O)c2ccccc2N2C(=O)C3C4CCC(C4)C3C2=O)c1 (stereo not drawn),20.6µM*,3.8%,20.6µM*,-0.2%
O=C(c1ccc(F)c(F)c1)N1CCOc2ccc(CN3CCN(CCO)CC3)cc2C1,-11.3%,.,21.5%,.
COc1cccc(N2CC(NC(=O)COc3ccc4ccccc4c3)CC2=O)c1 (stereo not drawn),?,0.0%,?,-2.3%
Oc1c(Cl)cc(Cl)c2c1NCCC2,10.3µM*,9.5%,6.51µM*,-0.6%
O=S(=O)(NCCc1csc(-c2cccnc2)n1)c1ccc2c(c1)OCCO2,-23.3%,3.1%,?,-10.1%
COc1ccc(NCC(=O)NN=C2CCS(=O)(=O)c3ccc(F)cc32)cc1,-19.6%,0.0%,?,1.8%
Cc1ccc(Nc2nc(Cl)nc(NC(C)(C)C)n2)cc1,23.1µM*,-3.1%,?,0.8%
CCC(=O)C1=C(c2ccc(OC)c(OC)c2)N(C(=O)CC)n2c(nnc2-c2ccc(C)cc2)S1,-25.2%,0.0%,-2.8%,-4.0%
CC1CCN(S(=O)(=O)c2ccc3c(ccc(=O)n3CC(=O)Nc3ccc(C(C)C)cc3)c2)CC1,?,8.8%,?,-4.0%
O=C(c1cc(C(F)(F)F)cc(C(F)(F)F)c1)N1CCC2(CCCN(c3ccncc3)C2)CC1,20.6µM*,.,?,.
CCOC(=O)/C=C(\C)Sc1cc(O)c2ccccc2c1O,1.16µM*,9.6%,0.92µM*,-1.5%
O=C(NC12CC3CC(CC(C3)C1)C2)c1ccc([N+](=O)[O-])cc1,-16.5%,.,?,-1.5%
